Values joined by “and” are separate entries in the source; they are usually repeats but may differ in a detail not shown here. Identical values can stand only once. Records with an inconclusive call do not appear. Where a call stands in place of a potency, no number is given. Some compounds were tested as several samples or in several runs, with calls that do not always agree. Active and inactive are the calls of the source. Calls come from the whole dose curve; as a rule, active = well fitted activation curve with a large enough effect in the repeat runs; inconclusive = weak or mixed curves; inactive = flat fitted curve, though single readings scatter.
Potency is the fitted concentration of half-maximal effect.

The nature of the assay: A CellTox Green Cytotoxicity Assay to monitor cytotoxicity in HEK293 cells - 40 hour (AID 1224871). Note: nearly all actives have a fitted effect of over 45% in size. The note with it: CellTox Green fluorescence; series mostly up to 76.8 µM. The source says: National Center for Advancing Translational Sciences [NCATS]
NIH Chemical Genomics Center [NCGC]
U.S. Environmental Protection Agency [EPA]
National Institutes of Environmental Health Sciences [NIEHS]
National Toxicology Program [NTP]
Cell-based models are critical for drug discovery. Determining the natural cytotoxic effects resulting from test compounds is an essential research activity. A CellTox Green Cytotoxicity Assay to monitor cytotoxicity in real time of continues cell culture during 40 hours of the compound treatment was used to screen Tox21 10K library compounds in Hek293 cells. CellTox Green Cytotoxicity Assay is a nonlytic, homogeneous, biofluorescent method to measure cytotoxicity in cell culture after experimental manipulation. The assay system uses a proprietary asymmetric cyanine dye that is excluded from viable cells but preferentially stains the dead cell's DNA. […] Viable cells produce no appreciable increases in fluorescence. Therefore, the fluorescence signal produced by the binding interaction with dead cell DNA is proportional to cytotoxicity.
The mixture of Hek293 cell suspension and reagents were dispensed at 600cells/6 ul/well in 1536-well tissue culture treated black solid bottom plates using a Multidrop dispenser. After the assay plates were incubated at a 37 C/5% CO2 incubator for 5 hours, 23 nL of compounds dissolved in DMSO, positive and negative controls was transferred to the assay plate by a pintool work station. The plates were incubated at 37 C for 40 hours. The fluorescence intensity were measured at 0h, 8h, 16h, 24h, 32h and 40h time points using ViewLux plate reader during compound treatment.
Turning to `CCc1cccc(CC)c1N(COC)C(=O)CCl`, the Potency entry was “inactive”. On to `CCOC(=O)C(C)OC(=O)c1cc(Oc2ccc(C(F)(F)F)cc2Cl)ccc1[N+](=O)[O-]` (stereo not given), for which the Potency entry was “inactive”. For the compound `Nc1ccncc1`, the Potency entry is “inactive”. For the compound `CNC(=O)N(C)c1nnc(C(C)(C)C)s1`, the Potency entry is “inactive”.

Regarding `Nc1cccnc1`, the Potency entry is “inactive”. On to `CCC(=O)O[C@H]1CC[C@H]2[C@@H]3CCC4=CC(=O)CC[C@]4(C)[C@H]3CC[C@]12C`, for which the Potency is 19.5 µM (active) and 21.3 µM (active). `C=CCc1ccc(OC)cc1`: the Potency result was “inactive”. In the case of `N#CC(Br)Br`, the Potency entry was “inactive”. On to `CCC(C)(C)c1ccc(O)cc1`, for which the Potency is 49.5 µM (active) and 43.6 µM (active). Consider `Oc1cc(Cl)c(Cl)cc1Cl`, for which the Potency entry was “inactive”. For the compound `CC(C)=CC1C(C(=O)OCc2coc(Cc3ccccc3)c2)C1(C)C` (stereo not given), the Potency result is “inactive”. As for `Oc1cc(Cl)ccc1Oc1ccc(Cl)cc1Cl`, the Potency was 44.7 µM (active). For `CC(C)NC(C)C`, the Potency result was “inactive”. With `C=CCc1ccc2c(c1)OCO2`, the Potency entry was “inactive”. As to `Oc1ccc(-c2ccccc2)cc1`, the Potency is 19.2 µM (active). For the compound `O=C(Nc1ccc(Br)cc1)c1cc(Br)cc(Br)c1O`, the Potency was 38.9 µM (active) and inactive. As to `CC(C)N(C(=O)SCC(Cl)=C(Cl)Cl)C(C)C`, the Potency entry was “inactive”.

With `CCOCN(C(=O)CCl)c1c(C)cccc1CC`, the Potency entry was “inactive”. Regarding `CCC(C)c1cc([N+](=O)[O-])cc([N+](=O)[O-])c1O` (stereo not given), the Potency result is “inactive”. Next, `Nn1cnnc1`: “inactive”; `O=P(O)(O)CCCl`: “inactive”. For the compound `C=CC(=O)OCCO`, the Potency result is “inactive”. For `Cc1cc(C)cc(C)c1`, the Potency result was “inactive”. `CC(C)C(=O)OCC(C)(C)C(OC(=O)C(C)C)C(C)C` (stereo not given): the Potency entry was “inactive”. `Nc1ccc(Cl)cc1N`: the Potency is 21.9 µM (active). With `O=S(=O)(Oc1ccc(Cl)cc1)c1ccc(Cl)cc1`, the Potency result was “inactive”.

As to `CCCCN(CC)c1c([N+](=O)[O-])cc(C(F)(F)F)cc1[N+](=O)[O-]`, the Potency result is “inactive”. Take `c1ccc(NNc2ccccc2)cc1`: the Potency was 24.5 µM (active). Next, `N#CCCCl`: “inactive”; `CCCCCCOC(=O)c1ccccc1C(=O)OCCCCCC`: “inactive”; `NNC(N)=S`: “inactive”.

For the compound `OCC(O)CO`, the Potency entry is “inactive”.

`O=[N+]([O-])c1c(Cl)c(Cl)c(Cl)c(Cl)c1Cl`: the Potency is 21.8 µM (active) and inactive.

Turning to `CCN(CC)C(=O)/C(Cl)=C(\C)OP(=O)(OC)OC`, the Potency entry is “inactive”.

Regarding `C=C(C)C(=O)OCC1CO1` (stereo not given), the Potency result was “inactive”.

As to `CC(C)(C)c1ccccc1O`, the Potency was 39.4 µM (active). In the case of `CCC(C)(c1ccc(O)cc1)c1ccc(O)cc1`, the Potency result was “inactive”. In the case of `S=C1NCCN1` it was “inactive”; in that of `CNC(=O)Oc1cccc2c1OC(C)(C)O2`, “inactive”; in that of `CC(O)CCO` (stereo not given), “inactive”.

The record behind these values is PubChem BioAssay (Tox21).
